Screening data as filed in PubChem.
Only some compounds are listed: those with a hit (about 19% of all), similar ones and a draw of the others.
DT40 TDP1 no CPT: qHTS for Inhibitors of human tyrosyl-DNA phosphodiesterase 1 (TDP1): qHTS in cells in absence of CPT; DT40 Tdp1-/- hTDP1 cells, no CPT, ATP luminescence, 48 h; Potency, µM (highest dose often 46.2 µM), most hits filed as inhibitors; 420,000 tested, 15% active; further: nearly all actives have a fitted effect of over 55% in size
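DT40 Tdp1-/-;hTDP1 cells, no CPT (DMSO vehicle only), 400 cells/well; compounds pin-transferred; ≥48 hr, 37 °C; CellTiter-Glo 30 min RT dark, luminescence read.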
DT40 TDP1 CPT: qHTS for Inhibitors of human tyrosyl-DNA phosphodiesterase 1 (TDP1): qHTS in cells in presence of CPT | chicken DT40 Tdp1-/-;hTDP1 cells + 20 nM CPT, ATP luminescence, 48 h | Potency, µM (doses to about 46.2 µM), usual class: inhibitors | 420,000 tested, 12% active; further: nearly all actives have a fitted effect of over 55% in size
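Cell growth measured by CellTiter-Glo luminescence after a minimum 48 h, 37 C compound exposure with 20 nM CPT in Tdp1-knockout DT40 cells stably expressing hTDP1, seeded 400/well; qHTS titration format.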
VP16 counter: VP16 counterscreen qHTS for inhibitors of ROR gamma transcriptional activity | Drosophila S2 Gal4-VP16 UAS-luciferase, luminescence, 20 h | Potency, µM (top dose mostly 53.6 µM), hits mostly inhibitors | 310,000 tested, 3.5% active;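 further: Gal4-VP16 expression switched on by copper sulfate through the metallothionein promoter; nearly all actives have a fitted effect of over 50% in size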
TDP1 inh: qHTS Assay for Inhibitors of Tyrosyl-DNA Phosphodiesterase (TDP1) | Tyrosyl-DNA phosphodiesterase 1 (Homo sapiens), Q9NUW8 | recombinant TDP1, AlphaScreen DNA substrate cleavage | Potency, µM (series often up to 130 µM), hits mostly inhibitors | 350,000 tested, 0.28% active; further: nearly all actives have a fitted effect of over 40% in size
Target sequence (Q9NUW8 whole entry, looked up): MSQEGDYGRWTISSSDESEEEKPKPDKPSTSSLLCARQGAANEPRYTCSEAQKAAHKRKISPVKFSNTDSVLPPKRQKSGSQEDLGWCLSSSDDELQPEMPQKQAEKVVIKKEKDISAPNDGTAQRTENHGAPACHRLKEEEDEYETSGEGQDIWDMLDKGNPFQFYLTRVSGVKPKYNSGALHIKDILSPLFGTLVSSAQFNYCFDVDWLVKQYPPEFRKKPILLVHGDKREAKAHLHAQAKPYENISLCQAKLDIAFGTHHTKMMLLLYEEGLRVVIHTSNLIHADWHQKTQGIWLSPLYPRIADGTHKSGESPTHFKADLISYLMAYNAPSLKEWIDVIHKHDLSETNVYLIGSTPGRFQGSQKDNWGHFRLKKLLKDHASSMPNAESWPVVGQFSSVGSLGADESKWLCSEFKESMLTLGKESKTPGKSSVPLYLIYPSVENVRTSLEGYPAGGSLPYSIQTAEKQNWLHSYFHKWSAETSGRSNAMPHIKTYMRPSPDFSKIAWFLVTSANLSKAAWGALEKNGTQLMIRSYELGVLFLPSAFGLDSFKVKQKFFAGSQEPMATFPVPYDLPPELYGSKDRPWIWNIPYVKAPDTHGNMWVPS
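Here, a 5' biotin and 3' phosphotyrosine-FITC DNA oligonucleotide reports Tdp1 activity: intact substrate bridges AlphaScreen beads, while cleavage leaves a 3' phosphate and drops signal. All incubations at room temperature.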
RORgamma inh: qHTS for inhibitors of ROR gamma transcriptional activity | Drosophila S2 Gal4-RORgamma UAS-luciferase reporter, 20 h | Potency, µM (highest dose often 53.6 µM), usual class: inhibitors | Nuclear receptor ROR-gamma (Mus musculus), P51450 | AID 2551, 2010 | 310,000 tested, 5.4% active; further: nearly all actives have a fitted effect of over 60% in size
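Stable Schneider cell line, Gal4 DNA-binding domain fused to ROR gamma, UAS-luciferase. Cmpd 1 hr RT → CuSO4 700 uM final → 20 hr RT → luciferase reagent 10 min → luminescence.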
Of the large screens only hits and unclear results are named; the others gave an inactive call. The call rests on the fitted dose curve; in most records, active means well fitted curve in the direction sought with a large enough effect; inconclusive means small, poorly fitted or top-dose-only effect, or another doubt; inactive means no such curve, though single readings can be large; an effect the other way counts as inactive or inconclusive.

Cc1cc(C)n(-c2nc3c(c(=O)n(C)c(=O)n3C)n2CCO)n1	none
Cc1coc(C)c1C(=O)CC1(O)C(=O)N(Cc2ccccc2)c2ccccc21 (configuration not stated)	DT40 TDP1 no CPT 23µM, DT40 TDP1 CPT 16µM, VP16 counter inconclusive, RORgamma inh inconclusive
Cc1ccc(C)c(S(=O)(=O)NCCCN2CCOCC2)c1	none
CCOc1ccc(Nc2nc(CC(=O)OC)cc(=O)[nH]2)cc1	none
O=C(NC(=S)Nc1ccc2c(c1)OCCO2)c1ccccc1F	VP16 counter inconclusive, RORgamma inh 10µM
CCN1C(=O)C(O)(CC(=O)C(C)(C)C)c2cc(Br)ccc21 (configuration not stated)	DT40 TDP1 no CPT inconclusive
CCOC(=O)c1cnc2ccccc2c1Nc1ccc2c(c1)OCCO2	DT40 TDP1 no CPT inconclusive, DT40 TDP1 CPT inconclusive, VP16 counter inconclusive, RORgamma inh 11.2µM
CCCOc1ccc(C(=O)NC(=S)NCc2cccnc2)cc1	DT40 TDP1 no CPT inconclusive, DT40 TDP1 CPT inconclusive, VP16 counter 13µM, RORgamma inh inconclusive
Cc1ccc(Cl)cc1-n1c(=O)c2sc3ccccc3c2n(CC(=O)NC2CCCC2)c1=O	DT40 TDP1 no CPT inconclusive (no result: VP16 counter, RORgamma inh)
CC1CCCC(C)N1C(=O)COC(=O)CSc1ccc(C(N)=O)cc1[N+](=O)[O-] (configuration not stated)	none (no result: VP16 counter, TDP1 inh, RORgamma inh)
C[C@H]1CN([C@@H](C)CO)C(=O)CCCn2nncc2CO[C@H]1CN(C)S(=O)(=O)c1ccc(Oc2ccccc2)cc1	DT40 TDP1 no CPT 12µM, DT40 TDP1 CPT 18µM (no result: VP16 counter, TDP1 inh, RORgamma inh)
C[C@@H]1CN([C@H](C)CO)C(=O)CCCn2nncc2CO[C@H]1CN(C)S(=O)(=O)c1ccc(Oc2ccccc2)cc1	DT40 TDP1 no CPT inconclusive (no result: VP16 counter, TDP1 inh, RORgamma inh)
CCN(CC)C(=O)N1CCN(C(=O)N(CC)CC)CC1	none
Cc1cc2c(SCC(=O)NC3CCCCC3)ncnc2s1	DT40 TDP1 no CPT inconclusive, VP16 counter inconclusive
COc1ccccc1N(Cc1cc2cccc(C)c2[nH]c1=O)C(=O)c1cccc(Cl)c1	DT40 TDP1 no CPT 20.6µM, DT40 TDP1 CPT 13µM (no result: VP16 counter, RORgamma inh)
CC(=O)Nc1ccc(S(=O)(=O)N2CCN(c3cc(C(F)(F)F)ccn3)CC2)cc1	DT40 TDP1 no CPT 16µM, DT40 TDP1 CPT 18µM, RORgamma inh inconclusive
CN(C)CCCNc1ncc(C(F)(F)F)cc1Cl	RORgamma inh inconclusive
COC(=O)c1ccccc1NC(=O)C1CC(c2ccccc2O)=NO1 (configuration not stated)	VP16 counter inconclusive, RORgamma inh 13µM
CC(=O)c1c(C)[nH]c(C(=O)Nc2cccc(C#N)c2)c1C	DT40 TDP1 no CPT 16.4µM
CC(C)CC1(C)NC(=O)N(CC(=O)Nc2ccc3c(c2)CCC3)C1=O (configuration not stated)	DT40 TDP1 no CPT 26µM, DT40 TDP1 CPT inconclusive, RORgamma inh inconclusive
COc1ccc2c(c1)OC[C@H]1[C@H]2N2C(=O)c3ccc(F)cc3NC(=O)[C@@]2(C)[C@H]1c1ccccc1	DT40 TDP1 no CPT 23.1µM, DT40 TDP1 CPT 18.4µM (no result: VP16 counter, TDP1 inh, RORgamma inh)
O=C(O)Cn1ccc2cc(S(=O)(=O)N3CCCCCC3)ccc21	none
Cn1c(=O)c2cc(NC(=O)NCCc3ccccc3)ccc2n1Cc1cccc(C(F)(F)F)c1	DT40 TDP1 no CPT 23µM, DT40 TDP1 CPT inconclusive (no result: VP16 counter, TDP1 inh, RORgamma inh)
N/C(=N\OC(=O)Cc1ccccc1[N+](=O)[O-])c1cccc(Br)c1	none
O=C(COC(=O)c1ccccc1SCC(=O)N1CCCC1)Nc1ccc(OC(F)F)cc1	DT40 TDP1 no CPT inconclusive (no result: VP16 counter, RORgamma inh)
Cc1ccccc1S(=O)(=O)NC(=O)C1(C)CCN1C(=O)CC(c1ccccc1)c1ccccc1 (configuration not stated)	DT40 TDP1 no CPT 5.8µM, DT40 TDP1 CPT 5.8µM (no result: VP16 counter, TDP1 inh, RORgamma inh)
COC(=O)c1ccc2c(=O)[nH]c(COC(=O)c3[nH]c(C)c(C(C)=O)c3C)nc2c1	DT40 TDP1 no CPT 16.4µM, DT40 TDP1 CPT inconclusive (no result: VP16 counter, RORgamma inh)
